Among the test systems are HOP-92 NSCLC; A549/ATCC NSCLC; RXF 393 renal; SK-MEL-5 melanoma; CCRF-CEM leukemia; OVCAR-8 ovarian; OVCAR-4 ovarian; T-47D breast; MDA-MB-435 melanoma; SW-620 colon; MCF7 breast; HCT-116 colon; KM12 colon; HCC-2998 colon; EKVX NSCLC; CAKI-1 renal; SK-MEL-28 melanoma; IGROV1 ovarian.
Common to all, as to assay: NCI-60 one-dose screen, 48 h (100 = growth as untreated, 0 = no growth, -100 = all killed)
What all share (conditions): 10 µM

Each structure is given as a SMILES string. This is part of a sample that, as a whole, favours compounds with a hit. Of some 83,000 tested, about 20% had one in any assay.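 Single-concentration screen, 48 h exposure, 96-well plates. Endpoint: percent growth. Below 10 = active.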 Unmarked numbers belong to inactive results. Active and inactive are the calls of the source.

`O=C(c1ccc(F)cc1)C(c1c[nH]c2ccccc12)c1c[nH]c2ccccc12`: the growth was 90.5% in the assay with HOP-92 NSCLC; 91.7% in the assay on A549/ATCC NSCLC; 40.3% in the assay with RXF 393 renal; 89.8% in the assay on SK-MEL-5 melanoma; 3.4% (active) in the assay with CCRF-CEM leukemia; 76.3% with OVCAR-8 ovarian. Moreover, the growth with OVCAR-4 ovarian is 55.9%; in the assay on T-47D breast, 63.9%; in the assay with MDA-MB-435 melanoma, 58.4%; in the assay on SW-620 colon, 5.23% (active); with MCF7 breast it was 15.2%; in the assay on HCT-116 colon, 7.24% (active). In addition, the growth in the assay with KM12 colon is 70.3%.

Regarding `C#C[C@]1(O)CC[C@H]2[C@@H]3CC=C4c5sc(Nc6cc(C)cc(C)n6)nc5CC[C@]4(C)[C@H]3CC[C@@]21C`, the growth in the assay with HOP-92 NSCLC was -22.2% (active); with A549/ATCC NSCLC, 9.23% (active); in the assay on RXF 393 renal, -40% (active); with SK-MEL-5 melanoma, -99.7% (active); in the assay with CCRF-CEM leukemia, 5% (active); in the assay with OVCAR-8 ovarian it was 4.44% (active). Also, the growth in the assay on OVCAR-4 ovarian is 25.6%; in the assay with T-47D breast it was -35.6% (active); in the assay with MDA-MB-435 melanoma it was -6.28% (active); with SW-620 colon, -86.9% (active); in the assay on MCF7 breast, -89.7% (active); with HCT-116 colon, -56.1% (active). In addition, the growth was 1.37% (active) with HCC-2998 colon and -16.7% (active) in the assay with KM12 colon.

On to `Cc1ccc(-c2nc(C#N)c(S(=O)(=O)N3CCN(S(C)(=O)=O)CC3)o2)cc1`, for which the growth in the assay with HOP-92 NSCLC was 63.7%; with RXF 393 renal it was -35.2% (active); in the assay on SK-MEL-5 melanoma it was 55.2%; with EKVX NSCLC, 101%; in the assay with CAKI-1 renal, 72%; in the assay with CCRF-CEM leukemia, 7.57% (active). Moreover, the growth was 48.1% with OVCAR-4 ovarian; -52.4% (active) in the assay with T-47D breast; 57.9% with MDA-MB-435 melanoma; -71.8% (active) in the assay with SW-620 colon; 5.73% (active) with MCF7 breast; -74% (active) in the assay with HCT-116 colon. Also, the growth in the assay with HCC-2998 colon is 92.9%; in the assay with KM12 colon, 92.5%.

Consider `COc1cc(C2CC(c3ccccc3)=Nc3c(N)nc(N)nc3N2)ccc1Oc1nc(NCCO)nc(N2CCOCC2)n1` (stereo unspecified), for which the growth in the assay with HOP-92 NSCLC was 86.3%; in the assay on A549/ATCC NSCLC, 107%; with RXF 393 renal, 95.7%; with SK-MEL-5 melanoma, 98.7%; in the assay on EKVX NSCLC, 97.6%; in the assay on CAKI-1 renal, 93.9%. Further, the growth was 92.4% in the assay on CCRF-CEM leukemia; 102% with OVCAR-8 ovarian; 105% in the assay with OVCAR-4 ovarian; 90% in the assay on T-47D breast; 102% in the assay with MDA-MB-435 melanoma; 107% in the assay on SW-620 colon. For the same molecule, the growth in the assay on MCF7 breast was 83%; with HCT-116 colon, 105%; in the assay with KM12 colon, 102%.

Turning to `COc1ccc(C2OC[C@@]3(C)C4CC[C@]5(C)C(CC=C6C7CC(C)(C)CC[C@]7(C(=O)O)CC[C@]65C)[C@@]4(C)C[C@@H](O)[C@@H]3O2)cc1` (stereo partly specified), the growth in the assay with HOP-92 NSCLC was 64.8%; with RXF 393 renal it was 89%; with SK-MEL-5 melanoma, 80.5%; with SK-MEL-28 melanoma, 103%; in the assay with CCRF-CEM leukemia, 50.3%; with OVCAR-8 ovarian, 73.2%. For the same molecule, the growth in the assay with OVCAR-4 ovarian is 86.9%; in the assay on IGROV1 ovarian it was 101%; in the assay on T-47D breast it was 88.5%; in the assay on MDA-MB-435 melanoma it was 97%; in the assay on SW-620 colon it was 69.9%; in the assay on MCF7 breast, 50.9%. Besides, the growth in the assay with HCT-116 colon was 43.3%; with KM12 colon, 54.4%.

With `CC1[C@H]2[C@H](C[C@H]3[C@@H]4CC=C5c6sc(Nc7cccc(Cl)n7)nc6CC[C@]5(C)[C@H]4CC[C@@]32C)O[C@]12CC[C@@H](C)CO2` (stereo partly specified), the growth with HOP-92 NSCLC is 99.6%; with RXF 393 renal it was 123%; with SK-MEL-5 melanoma, 59.3%; in the assay with SK-MEL-28 melanoma, 100%; with CCRF-CEM leukemia, 66.6%; with OVCAR-8 ovarian, 74.2%. In addition, the growth was 104% with OVCAR-4 ovarian; 68% in the assay on T-47D breast; 75.8% in the assay on MDA-MB-435 melanoma; 104% in the assay on SW-620 colon; -66.6% (active) in the assay with MCF7 breast; 76.3% in the assay on HCT-116 colon. Also, the growth in the assay with KM12 colon was 84.9%.

With `COc1cc(-c2nc3ccc(C)cc3[nH]2)ccc1OCc1nnc(-c2ccccc2Br)o1`, the growth with HOP-92 NSCLC was 84.3%; with A549/ATCC NSCLC, 65.1%; with RXF 393 renal, 1.93% (active); in the assay with SK-MEL-5 melanoma it was 41.1%; with EKVX NSCLC it was 64.6%; with CAKI-1 renal it was 66%. The growth in the assay with CCRF-CEM leukemia was 19.4%; with OVCAR-8 ovarian, 63.3%; in the assay on OVCAR-4 ovarian it was 80.7%; with T-47D breast, 28%; with MDA-MB-435 melanoma it was 85.4%; with SW-620 colon it was 91.9%. In addition, the values for the growth in the assay on MCF7 breast, in the assay on HCT-116 colon and in the assay on KM12 colon were 44.4%, 61% and 65.9%, respectively.

Turning to `COc1cc2oc(-c3cccc(C(=O)Nc4ccc(Cl)cc4)c3)cc(=O)c2c(OCCN)c1OC`, the growth was -84% (active) with HOP-92 NSCLC; -58.3% (active) in the assay on A549/ATCC NSCLC; -85% (active) with RXF 393 renal; -94.7% (active) with SK-MEL-5 melanoma; -52.6% (active) in the assay on CCRF-CEM leukemia; -62.9% (active) in the assay on OVCAR-4 ovarian. Moreover, the growth with T-47D breast was -73.8% (active); with MDA-MB-435 melanoma, -76.9% (active); in the assay with SW-620 colon it was -79.4% (active); in the assay with MCF7 breast, -71.5% (active); in the assay with HCT-116 colon it was -90.3% (active); with HCC-2998 colon, -80.8% (active). In the assay with KM12 colon, the growth is -83.2% (active).

In the case of `COc1ccc(OC)c(-n2cc(C#N)c(N)c2C(=O)c2ccc(Cl)cc2Cl)c1`, the growth is 91.6% in the assay with HOP-92 NSCLC; 55.5% in the assay on RXF 393 renal; 54.2% in the assay with SK-MEL-5 melanoma; 42.7% with EKVX NSCLC; 11.4% in the assay with CCRF-CEM leukemia; 86.2% with OVCAR-4 ovarian. Also, the growth with T-47D breast is 42.6%; in the assay on MDA-MB-435 melanoma, -37.1% (active); in the assay with SW-620 colon it was 26.8%; in the assay with MCF7 breast, 16.1%; in the assay on HCT-116 colon it was 29.4%; in the assay with KM12 colon, 27.4%.

As for `CCOC(=O)C1=C(N)N(c2ccc(C)cc2)C2=C(C(=O)CC(C)(C)C2)C1c1ccccc1Br` (stereo unspecified), the growth is 71.6% with HOP-92 NSCLC; 86.5% in the assay with RXF 393 renal; 77.4% in the assay on SK-MEL-5 melanoma; 93.7% in the assay with SK-MEL-28 melanoma; 91% in the assay with EKVX NSCLC; 39.5% with CCRF-CEM leukemia. Besides, the growth with OVCAR-4 ovarian is 83.2%; in the assay on T-47D breast, 69.6%; in the assay with MDA-MB-435 melanoma it was 82.6%; in the assay on SW-620 colon it was 46%; with MCF7 breast, 56.6%; in the assay with HCT-116 colon, 40.6%. Besides, in the assay on KM12 colon, the growth is 83.8%.

The record behind these values is PubChem BioAssay (NCI).
